Source: PubChem
PriA SSB inh – K. pneumoniae PriA-SSBct interaction inhibition; AlphaScreen SSBct-PriA binding, biotinylated peptide; inhibition, % at 33 µM; 430,000 compounds, 0.6% hits; AID 1272365; in the data active means inhibition mostly above about 37%, no sharp cut-off; inactive means mostly below about 20%;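 further: plate controls were negative control peptide for no effect and reference peptide for full effect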
PfHsp40 yeast – restores yeast growth despite PfHsp40 toxicity. S. cerevisiae expressing PfHsp40, growth rescue, ATP luminescence. growth rescue, % at 12.5 µM. 340,000 compounds, 0.68% hits. AID 504582; in the data active means growth rescue above about 28%, passing the limit was not always enough; inconclusive means no clear call, values can overlap the other calls;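 further: yeast W303a lacking pdr1 and pdr3 grown in galactose medium; growth measured after three days at 30 °C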
PrP UTR inh – suppresses PrP 5' UTR mRNA reporter expression. cell-based PrP 5' UTR mRNA reporter, plate reader. inhibition, % (concentration not given with the values). 340,000 compounds, 0.35% hits. AID 488862; in the data active means inhibition above about 52%; further: 0 = median of the neutral control wells
PrPC surface inh – reduces human prion protein on the cell surface. cell surface PrPC, TR-FRET read-out. inhibition, % at 13.8 µM. 370,000 compounds, 0.43% hits. AID 720596; in the data active means inhibition above about 24%; further: 0% = median of the test wells and 100% = reference compound wells
MazF activator – MazEF (E. coli) toxin RNase activation. P0AE70. FAM/BHQ RNA-DNA oligo cleavage fluorescence, 5 h. activation, % at 20 µM. 350,000 compounds, 0.32% hits; in the data active means activation above about 50%
Target sequence (P0AE70 whole entry, looked up): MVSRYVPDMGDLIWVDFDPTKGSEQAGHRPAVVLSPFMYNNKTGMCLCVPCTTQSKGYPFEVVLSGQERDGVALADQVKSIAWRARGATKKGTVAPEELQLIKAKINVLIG
Active calls of the source: *; ? = inconclusive; / = not tested or not shown; + = active, no number. A selection: hits, their analogues and other compounds. The true share with any hit is near 1.8%.

SMILES	PriA SSB inh	PfHsp40 yeast	PrP UTR inh	PrPC surface inh	MazF activator
COc1cc(C(=O)Nc2ccc(Nc3ccccc3)cc2)cc(OC)c1OC	43*	2	-9	-1	8
CC[n+]1ccccc1/C=C1\Sc2ccc(C)cc2N1C	9	2	-10	4	-34
Cc1cc(Cl)ccc1OC(C)C(=O)Nc1ccc(C(=O)Nc2ccccc2C(=O)O)cc1 (stereo not given)	3	52*	-11	4	-4
CCCN1CCCc2cc(CCNC(=O)c3ccccc3OC)ccc21	73*	/	/	/	/
C/C(=N/NC(=S)NCc1ccco1)c1ccco1	43*	/	/	/	/
COc1cc(C2c3cc4c(cc3OC(Nc3ccc(C(=O)O)cc3)C2C)OCO4)cc(OC)c1OC (stereo not given)	-11	-2	37	4	6
CC(C)CS(=O)(=O)Nc1ccc2c(c1)N(S(=O)(=O)c1ccc(F)cc1)CCC2	6	/	/	/	/
CCOC(=O)N1CCN(C(CC(=O)OC)C(=O)OC)CC1 (stereo not given)	76*	/	/	/	/
CC(Cc1ccccc1)=NNc1ccc([N+](=O)[O-])cc1[N+](=O)[O-]	2	-1	-10	1	-6
O=C1c2ccccc2NC(c2ccc(-c3cccc([N+](=O)[O-])c3)o2)N1O (stereo not given)	18	233*	-15	-10	2
Cc1ccc([N+](=O)[O-])cc1-c1ccc(/C=N\n2nnnc2N)o1	/	-1	3	-1	7
CCN(CC)c1ccc(/C=N/Nc2nc3ccccc3[nH]2)cc1	/	-1	-69	37*	23
CCc1cccc(Nc2c([N+](=O)[O-])cc(C(=O)N3CC(=O)Nc4ccccc43)cc2[N+](=O)[O-])c1	48*	0	-10	-7	11
COc1cc2c(cc1OC)C(C)N(C(=O)Cn1ncc3c1-c1ccccc1OC3)CC2 (stereo not given)	0	0	-5	7	9
CCOC(=O)C1CCN(C(=O)CSc2ccccc2)CC1	-8	0	-26	3	-4
Cc1ccc(CNC(=O)Cn2ncn3cccc3c2=O)cc1	-9	0	-5	0	7
O=C(Nc1ccc(Nc2ccc(-n3cccn3)nn2)cc1)Nc1cccc(F)c1	36*	/	/	/	/
COc1ccc(N2CCN(CCCNC(=O)CCc3ccc(F)cc3)CC2)cc1	/	/	/	-8	/
Clc1ccc(-c2n[nH]c3c2CCCC3)cc1	-3	-1	-41	-6	0
CCN(CCNC(=O)Cn1c(=O)sc2ccccc21)c1ccccc1	-12	-2	-25	4	2
Cc1cc(N2CCCCC2)nc(SCc2ccc(C#N)cc2)n1	-38	0	-23	9	-5
Cc1ccoc1C(=O)Nc1ccc2ccccc2c1	-2	2	10	-29	-19
Cc1cc(NCCCn2ccnc2)n2ncc(-c3ccc(Cl)cc3)c2n1	43*	0	-44	6	3
CCOC(=O)N1CCN(S(=O)(=O)c2ccc(C(=O)Nc3sc4c(c3C(N)=O)CCN(C(=O)OCC)C4)cc2)CC1	0	/	/	/	/
O=C(CSc1ccc(-c2ccccc2)nn1)N1CCCc2ccccc21	-16	11	-23	-3	0
SMILES	PriA SSB inh	PfHsp40 yeast	PrP UTR inh	PrPC surface inh	MazF activator
Cc1ccc(C(C)(C)C)cc1S(=O)(=O)Nc1nc2ccccc2nc1Cl	-7	6	-16	27*	7
CCCCOCCCn1c(NS(=O)(=O)c2ccc(Cl)cc2)c(S(=O)(=O)c2ccc(C)cc2)c2nc3ccccc3nc21	56*	/	/	/	/
OCC[C@@H]1C[C@@H](O)[C@H](O)[C@@]2(Cc3ccccc3CO2)O1	-6	46*	-27	4	0
CCOc1ccc(NC(=O)COc2ccccc2)c([N+](=O)[O-])c1	7	-1	-18	-9	14
O=C1CC(c2ccccc2)c2cccc(F)c21 (stereo not given)	-16	39*	-31	7	10
O=C(NC(C1CC1)C1CC1)C1CCC(=O)N(CCCN2CCCC2=O)C1 (stereo not given)	-15	36*	-13	-2	2
Clc1cc2c(c3ncccc13)OCN(Cc1cccnc1)C2	101*	/	/	/	/
c1ccc2[nH]c(CSc3nnc(-c4ccncc4)o3)nc2c1	-4	0	-14	-4	4
Cc1cccc(C)c1NC(=O)CN(C)C(=O)/C=C/c1cccs1	-1	0	-13	0	4
CN(C)S(=O)(=O)c1ccc(C(=O)Nc2ccc(-n3nnn(CC(N)=O)c3=O)cc2)cc1	-6	/	/	/	/
Clc1ccc(COC(Cn2ccnc2)c2ccc(Cl)cc2Cl)cc1 (stereo not given)	15	93*	-23	13	2
Cc1cc(C)c(S(=O)(=O)NCCc2ccc3c(c2)CCCN3C)cc1C	40*	/	/	/	/
COc1ccccc1NC(=O)c1ccc2noc(-c3ccccc3)c2c1	-1	/	/	/	/
CCC(=NNc1cccc(Cl)c1)c1cnnc(SC)n1	0	/	/	/	/
Cc1c(C(=O)NCCSCc2cccc(C(F)(F)F)c2)cnn1-c1ccc(Cl)cc1	0	315*	-6	14	2
CCNC(=O)N1CCCC(c2nnc(-c3ccc4c(c3)OCO4)o2)C1 (stereo not given)	1	/	/	/	/
O=C(NCCc1nc2ccccc2[nH]1)c1ccc(Cl)cc1	1	/	/	/	/
CC(CCC(C)C)=NNS(=O)(=O)c1ccc(C)c([N+](=O)[O-])c1	-10	/	/	/	/
c1ccc(Oc2cccc(OCCCn3cncn3)c2)cc1	-14	95*	-18	-1	1
Cc1ccc(S(=O)(=O)N(CCCc2c(C)nc(N)[nH]c2=O)Cc2ccc([N+](=O)[O-])cc2)cc1	/	/	/	-19	13
COc1cccc(C(=O)Oc2cc3c4c(c2)C(C)=CC(C)(C)N4C(=O)C3=O)c1	-6	4	-18	-25	-2
CC1CCC2[C@@H](C)C(=O)OC3O[C@]4(C)CCC1C32OO4 (stereo not given in full)	-7	110*	-6	5	0
COc1ccc(CCNc2nc(-c3ccccn3)cs2)cc1OC	39*	1	-19	-3	2
CCC(C)Sc1cc(-c2nc3ccc(C)cn3c2NCc2ccccc2)ccc1OC (stereo not given)	39*	?	0	11	-13
CCn1c(SCC(=O)N2CCCc3ccccc32)nnc1-c1ccoc1C	3	0	-29	1	-7
SMILES	PriA SSB inh	PfHsp40 yeast	PrP UTR inh	PrPC surface inh	MazF activator
COc1ccc(Br)cc1Cn1nnc(C(=O)NCc2ccc(F)cc2)c1N	1	/	/	/	/
COCCNC(=O)c1nn(-c2cc(OC)cc(OC)c2)c(=O)c2ccccc12	-12	1	-117	-1	6
F[B-](F)(F)c1cc2cc(Br)ccc2s1	-8	186*	7	/	-10
CC(=O)NCCC(=O)NCC1(N(C)Cc2ccccc2)Cc2ccccc2C1	-15	-2	-50	2	4
Cc1ccnc(Nc2ccc(NCCNC(=O)c3ccc(Br)o3)nn2)c1	62*	/	/	/	/
Cc1ccc(SCCNC(=S)Nc2ccc(C)c(C)c2)cc1	-2	97*	0	1	-7
O=C(Cn1cc2c(n1)CCCCC2)Nc1ccc(F)cc1F	/	/	/	3	/
Cn1c(C(=O)Nc2nc(-c3ccccn3)cs2)cc2ccccc21	93*	/	/	/	/
COc1ccc(C(CNC(=O)c2ccc(S(=O)(=O)Nc3ccc(F)cc3)cc2)N(C)C)cc1 (stereo not given)	5	-1	-17	0	14
C/C(=N/O)c1ccc2c3ccccc3n(C)c2c1	-13	/	/	/	/
